{"source": "PubChem BioAssay (Tox21)", "note": "A number with no mark means an inactive call. Calls of active or inactive are those of the source. The call rests on the fitted dose curve; in most records, active means well fitted curve in the direction sought with a large enough effect in the repeat runs; inconclusive means weak or mixed curves; inactive means flat fitted curve, though single readings scatter. On the % scale 0 is the no-effect control and ±100 the full control effect."}
{"experiment": "qHTS assay to test for compound auto fluorescence at 590 nm (red) in HepG2 cells (AID 720674)", "details": "HepG2 autofluorescence, red 540/590 nm, 1 h; series mostly up to 91.3 µM; fluorescence, relative to Rose Bengal: at the top concentration", "description": "U.S. Tox21 Program National Center for Advancing Translational Sciences [NCATS] NIH Chemical Genomics Center [NCGC] U.S. Environmental Protection Agency [EPA] National Institutes of Environmental Health Sciences [NIEHS] National Toxicology Program [NTP] U.S. Food and Drug Administration [FDA] Tox21 Assay Overview: Compound auto fluorescence often interferes with screening of the compound library against various biological targets and signaling pathways. Some of these compounds may have fluorophoric properties. Such properties may interfere with the assay outputs resulting in false positives and/or negatives. To decrease such complications and ensure the compound activities are relevant in terms of biological response, the Tox21 10K compound library was screened for auto fluorescence. From the fluorophores used as reporter signals in our screening assays, the auto fluorescence equivalencies of compounds against three fluorophores have been evaluated: Triamterene, Fluorescein and Rose Bengal sodium for blue, green and red fluorescence, respectively. The fluorescence intensities were measured using Excitation/Emission wavelengths at 405/460nm, 485/535nm and 540/590nm for blue, green and red labels, respectively. This assay includes the red fluorescence data.\nTox21 Assay Protocol Summary: 2,000 HepG2 cells in 5 uL of culture medium (MEM containing 10% FBS) per well were dispensed into black wall/clear bottom 1536-well plates using a Multidrop Combi Dispenser (ThermoFisher Scientific, Waltham, MA). The assay plates were incubated overnight at 37 C to allow cell attachment to the well bottom, followed by the transfer of 23 nL compound or DMSO vehicle by a pintool work station (Kalypsys , San Diego, CA). After the assay plates were incubated for 1 hr at 37 C and 5% CO2, fluorescence intensities in the assay plates were measured by an Envision (PerkinElmer, Shelton, CT) plate reader using three labels for measuring blue, green and red fluorescence at […] 460, 535 and 590 nm respectively."}
{"smiles": "c1ccc2c(c1)cc1ccc3cccc4ccc2c1c34", "fluorescence, relative to Rose Bengal": "0.124% [at 95.7 µM]"}
{"smiles": "CNC(=O)O/N=C(\\C)C(C)S(C)(=O)=O", "note": "(stereo not given)", "fluorescence, relative to Rose Bengal": "0.186% [at 920 µM]"}
{"smiles": "CC(=O)[O-].CC(=O)[O-].[Co+2]", "fluorescence, relative to Rose Bengal": "0.0055%"}
{"smiles": "O=[N+]([O-])c1ccc(Cl)c(Cl)c1Cl", "fluorescence, relative to Rose Bengal": "-0.0388%"}
{"smiles": "CCC(OC(C)=O)C(CC(C)NC)(c1ccccc1)c1ccccc1", "note": "(stereo not given)", "fluorescence, relative to Rose Bengal": "-0.594% [at 95.7 µM]"}
{"smiles": "O=C(N[C@@H]1N=C(c2ccccc2F)c2cccc3c2N(CC3)C1=O)c1cc2ccccc2[nH]1", "fluorescence, relative to Rose Bengal": "0.159% [at 46 µM]"}
{"smiles": "Oc1cc(Cl)cc(Cl)c1", "fluorescence, relative to Rose Bengal": "-0.326%"}
{"smiles": "CC(=O)[O][Sn]([c]1ccccc1)([c]1ccccc1)[c]1ccccc1", "fluorescence, relative to Rose Bengal": "-0.418%"}
{"smiles": "CC(=O)[O-].CC(=O)[O-].O.O.[Zn+2]", "fluorescence, relative to Rose Bengal": "-0.141%"}
{"smiles": "ClC1=C(Cl)[C@]2(Cl)[C@H]3[C@H]([C@@H]4C=C[C@H]3C4)[C@@]1(Cl)C2(Cl)Cl", "outcome": "inactive"}
{"smiles": "N#Cc1c[nH]cc1-c1cccc2c1OC(F)(F)O2", "fluorescence, relative to Rose Bengal": "-0.009%"}
{"smiles": "O.O.O.O.O.O.O=S(=O)([O-])[O-].[Ni+2]", "fluorescence, relative to Rose Bengal": "0.186% [at 46 µM]"}
{"smiles": "CCCN", "fluorescence, relative to Rose Bengal": "0.284%"}
{"smiles": "[F][Sn]([c]1ccccc1)([c]1ccccc1)[c]1ccccc1", "fluorescence, relative to Rose Bengal": "-0.0193%"}
{"smiles": "C=Cc1cccc(CCl)c1", "fluorescence, relative to Rose Bengal": "0.005% [at 203 µM]"}
{"smiles": "CCOC(=O)CCN(SN(C)C(=O)Oc1cccc2c1OC(C)(C)C2)C(C)C", "fluorescence, relative to Rose Bengal": "-0.0687%"}
{"smiles": "Oc1ccc(Cl)c(Cl)c1", "fluorescence, relative to Rose Bengal": "-0.0246%"}
{"smiles": "CC(C)[C@@H](Nc1ccc(C(F)(F)F)cc1Cl)C(=O)OC(C#N)c1cccc(Oc2ccccc2)c1", "note": "(stereo not given in full)", "fluorescence, relative to Rose Bengal": "-0.125%"}
{"smiles": "[O]=[Cr][O][Cr]=[O]", "fluorescence, relative to Rose Bengal": "-0.0983% [at 95.7 µM]"}
{"smiles": "c1ccc(Nc2ccc(Nc3ccccc3)cc2)cc1", "fluorescence, relative to Rose Bengal": "0.229%"}
{"smiles": "O=S1OCC2C(CO1)C1(Cl)C(Cl)=C(Cl)C2(Cl)C1(Cl)Cl", "note": "(stereo not given)", "outcome": "inactive"}
{"smiles": "CC1(C)C(C=C(Cl)Cl)C1C(=O)OC(C#N)c1ccc(F)c(Oc2ccccc2)c1", "note": "(stereo not given)", "fluorescence, relative to Rose Bengal": "-0.223%"}
{"smiles": "CN", "fluorescence, relative to Rose Bengal": "0.558% [at 95.7 µM]"}
{"smiles": "CN/C(=N\\[N+](=O)[O-])NCc1cnc(Cl)s1", "fluorescence, relative to Rose Bengal": "-0.0384%"}
{"smiles": "CC(=O)[O-].CC(=O)[O-].CC(=O)[O-].[Cr+3]", "fluorescence, relative to Rose Bengal": "0.207%"}
{"smiles": "C=CC(=C)C", "fluorescence, relative to Rose Bengal": "0.0331%"}
{"smiles": "COc1ccc2c3c1O[C@H]1[C@H](O)CC[C@H]4[C@@H](C2)N(C)CC[C@@]341", "fluorescence, relative to Rose Bengal": "-0.114%"}
{"smiles": "Cc1ccc2cc3c(ccc4ccccc43)c3c2c1CC3", "fluorescence, relative to Rose Bengal": "0.113% [at 46 µM]"}
{"smiles": "N#CCCl", "fluorescence, relative to Rose Bengal": "-0.118% [at 95.7 µM]"}
{"smiles": "COC(=O)/C=C(\\C)OP(=O)(OC)OC", "fluorescence, relative to Rose Bengal": "0.0171%"}
{"smiles": "CC[C@H](C)[C@H]1O[C@]2(C=C[C@@H]1C)C[C@@H]1C[C@@H](C/C=C(\\C)[C@@H](O[C@H]3C[C@H](OC)[C@@H](O[C@H]4C[C@H](OC)[C@@H](NC)[C@H](C)O4)[C@H](C)O3)[C@@H](C)/C=C/C=C3\\CO[C@@H]4[C@H](O)C(C)=C[C@@H](C(=O)O1)[C@]34O)O2", "fluorescence, relative to Rose Bengal": "0.306%"}
{"smiles": "C=CCBr", "fluorescence, relative to Rose Bengal": "0.284% [at 95.7 µM]"}
{"smiles": "COP(=S)(NC(C)C)Oc1ccc(C)cc1[N+](=O)[O-]", "note": "(stereo not given)", "fluorescence, relative to Rose Bengal": "-0.0004%"}
{"smiles": "[C-]1=CC=CC1.[Cl][Zr+2][Cl].c1cc[cH-]c1", "fluorescence, relative to Rose Bengal": "0.0436% [at 95.7 µM]"}
{"smiles": "CCN1CCC2(CC1)COc1cc3c(cc12)N(C(=O)c1ccc(-c2ccc(-c4nnc(C)o4)cc2C)cc1)CC3", "fluorescence, relative to Rose Bengal": "-0.118%"}
{"smiles": "Cc1c([N+](=O)[O-])cc2c(c1[N+](=O)[O-])C(C)(C)CC2(C)C", "fluorescence, relative to Rose Bengal": "0.185%"}
{"smiles": "CC(C)=CCN1CC[C@@]2(C)c3cc(O)ccc3C[C@@H]1[C@@H]2C", "fluorescence, relative to Rose Bengal": "0.385%"}
{"smiles": "CC(C)(C)c1ccc(OP(=O)(Oc2ccccc2)Oc2ccccc2)cc1", "fluorescence, relative to Rose Bengal": "-0.0477%"}
{"smiles": "COc1ccc2[nH]cc(CCN(C(C)C)C(C)C)c2c1", "fluorescence, relative to Rose Bengal": "0.187% [at 95.7 µM]"}
{"smiles": "O=C(O)[C@H](O)[C@@H](O)C(=O)O", "fluorescence, relative to Rose Bengal": "0.0347%"}
